Laboratory results published in PubChem BioAssay (NCATS).
Results filed as inconclusive are left out. Unmarked numbers belong to inactive results. The call rests on the fitted dose curve; in most records, active means well fitted inhibition curve with a large enough effect; inconclusive means small, poorly fitted or top-dose-only effect; inactive means flat fitted curve, though single readings scatter.

Target: Aldehyde dehydrogenase, mitochondrial (Homo sapiens) (UniProt P05091)
Experiment: qHTS for Inhibitors of the Aldehyde Dehydrogenase Family (ALDH2) Primary screen (AID 2061308);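 further: plate controls were vehicle for no effect and reference inhibitor for full effect; nearly all actives have a fitted effect of over 55% in size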
Details: ALDH2 enzyme inhibition qHTS, 1536-well; series mostly up to 56 µM; activity change, negative = inhibition: at the top concentration

Structure (SMILES)	activity change, negative = inhibition
O=C1CCc2cc(S(=O)(=O)Nc3ccc(F)cc3)ccc2N1	-5.58%
c1csc(CNc2ncnc3ccc(-c4ccc5c(c4)OCO5)cc23)c1	-1.89%
CC1=C(C(=O)c2ccccc2)C(c2ccccc2Cl)N=C(Nc2nc3ccccc3o2)N1 (stereo not given)	1.97%
CCOc1ccc(CCNC(=O)C2CCCCC2)cc1OCC	6.75%
O=C(Nc1ccc(Cl)c(C(F)(F)F)c1)Nc1nnc(-c2cccnc2)s1	3.43%
CCNC(=O)c1ccc(-c2ccc3ncnc(NCC(C)(C)C)c3c2)o1	-15.9%
C=C[C@H](/C=C\c1ccc(O)cc1)c1ccc(O)cc1	5.54%
COc1cc(O)c(C(CC(=O)N2CC(C)CC(C)C2)c2ccc3c(c2)OCCO3)c(OC)c1 (stereo not given)	-10.2%
O=[S+]([O-])(Nc1ccc(C2CCNCC2)cc1)c1ccc(NCc2ccc(Br)cc2O)cc1	-0.528%
N[C@@H](Cc1ccc(O[S+](=O)([O-])c2cccc3cccnc23)cc1)C(=O)N1CCN(c2ccccc2)CC1	10.1%
CC/C=C/CC1=C(CCCCC(CCC(=O)O)OC(C)=O)CCC1=O (stereo not given)	-8.67%
COc1ccc(CN(Cc2ccccc2)C(=O)c2ccc(OC)cc2O)cc1	3.01%
O=c1c2ccc(C(F)(F)F)cc2nc2sc(Nc3ccc4c(c3)CCC4)nn12	-0.0251%
CC(=O)O[C@@](C)(C(=O)/C=C/C(C)(C)O)[C@H]1[C@H](O)C[C@@]2(C)[C@@H]3CC=C4[C@@H](C=C(O)C(=O)C4(C)C)[C@]3(C)C(=O)C[C@]12C	-9.77% [at 28 µM]
CCCCCNc1oc(-c2cccc3ccccc23)nc1C#N	0.777%
Cc1ccnc(NC(=S)N2CC3CN(c4cccc(C(F)(F)F)c4)CC3C2)c1 (stereo not given)	-25.2%
CCCn1c(-c2ccc(F)cc2)nc2c(NCCN3CCOCC3)nc(C)nc21	1.97%
O=C(OCC#CCSc1nnc(-c2ccccc2Cl)o1)c1ccc(F)cc1	7.23%
O=C1CCCC2=C1C(c1[nH]ncc1Cl)NC(=NCc1ccoc1)N2 (stereo not given)	2.23%
O=C1CCCC2=C1C(c1ccccc1Br)N=C(Nc1nc3ccccc3o1)N2 (stereo not given)	2.98%

Structure (SMILES)	activity change, negative = inhibition
Cn1c2ccsc2c2cnn(Cc3ccccc3F)c(=O)c21	14.8%
COc1cccc(N2C(=O)c3ccccc3C2=O)n1	-26.8%
C=C(NC(=O)C(=C)NC(=O)c1csc(C2=NC3c4csc(n4)C4NC(=O)c5csc(n5)C(C(C)(O)C(C)O)NC(=O)C5CSC(=N5)/C(=C/C)NC(=O)C(C(C)O)NC(=O)c5csc(n5)C3(CC2)NC(=O)C(C)NC(=O)C(=C)NC(=O)C(C)NC(=O)C(C(C)CC)NC2C=Cc3c(C(C)O)cc(nc3C2O)C(=O)OC4C)n1)C(N)=O (stereo not given)	-23.2%
O=C1CCCC2=C1C1(CCCOC1)N=C(Nc1nc3ccccc3o1)N2 (stereo not given)	-8.4%
COc1ccc(C2Nc3ccccc3C(=O)N2Cc2cccnc2)cc1COc1c(C)cccc1C (stereo not given)	-13.2%
S=C(NCCCc1cnc[nH]1)NCCCN(Cc1ccc(Cl)cc1)c1ccc(Br)cn1	10.6%
CC1CCC2(C(=O)OC3OC(COC4OC(CO)C(O)C(O)C4O)C(O)C(O)C3O)CCC3(C)C(=CCC4C5(C)CCC(O)C(C)(C(=O)O)C5CCC43C)C2C1(C)O (stereo not given)	8.55% [at 16.9 µM]
COC(=O)c1ccccc1NC(=O)c1ccc(F)cc1F	2.29%
Cc1ccc(NS(=O)(=O)c2cc3c(cc2/C=C/c2ccccc2)NC(=O)CO3)cc1C	-14.1%
c1cncc(-c2ccc(CNc3nc(-n4ccnc4)nc4ccccc34)cc2)c1	13.4%
CC(=O)Nc1ccc(S(=O)(=O)Nc2ccc(C)c(C)c2)cc1	5.49%
Cc1ccc(S(=O)(=O)Nc2cc(Br)ccc2C(=O)Nc2nc(-c3ccccc3)cs2)cc1	10.8%
O=C1CCc2cc(S(=O)(=O)Nc3ccc4ccccc4c3)ccc2N1	-3.1%
O=C(COc1ccc(F)cc1)NCCc1nc2ccccc2[nH]1	9.87%
O=C(Cn1cc(CNCc2ccccc2)nn1)Nc1cc(C(F)(F)F)ccc1Cl	8.31%
CC(C)C[C@@H]1NC(=O)[C@@H](Cc2ccccc2)NC(=O)C(CCCCCC(=O)C2CO2)NC(=O)[C@@H]2CCCCN2C1=O (stereo not given in full)	5.43% [at 28 µM]
C=C(C)C(=O)O[C@H]1CC2=CC(C/C(C)=C\[C@H]3OC(=O)C(=C)[C@H]13)OC2=O (stereo not given in full)	12.9%
CCCn1ncc(CN2CCCC(C(=O)c3cccc(OC(C)C)c3)C2)c1C (stereo not given)	3.08%
COc1ccc(C2c3c(n(Cc4ccccc4)cnc3=N)Oc3ccc4ccccc4c32)cc1OC (stereo not given)	4.06%
COc1cc(OC)cc(C2=Nn3c(nnc3-c3ccccc3O)SC2)c1	4.09%
